AMA1 RON2 block: AMA1-RON2 (P. falciparum) interaction inhibition; AlphaScreen AMA1-biotinylated RON2 peptide binding; Potency, µM (highest dose often 58.2 µM), hits mostly inhibitors; 360,000 tested, 0.2% active; AID 720542; further: nearly all actives have a fitted effect of over 45% in size
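AMA1 (3D7) with his tag at 25 nM final met compounds first, then biotinylated RON2 peptide at 25 nM; detection used donor plus acceptor beads, 10 µg/mL apiece, read by AlphaScreen after 30 min at room temperature.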
SARS PLP yeast: SARS-CoV PLP inhibition in yeast; S. cerevisiae expressing SARS-CoV PLpro, growth rescue; Potency, µM (doses to about 32.9 µM), most hits filed as activators; 330,000 tested, 0.19% active; calls by dose curve; further: nearly all actives have a fitted effect of over 55% in size
Cycloheximide cs: counter-screen hit for Shiga toxin inhibitors, cycloheximide; cell reporter, cycloheximide protein synthesis inhibition counterscreen; max response, %; 300,000 tested, 12% active; in the data active means max response mostly above about 13%, no sharp cut-off; inactive means mostly below about 14%; further: read at 38.3 µM for the half of the compounds with a filed dose
AmpC no deterg: AmpC beta-lactamase inhibition without detergent. P00811. AmpC nitrocefin hydrolysis, absorbance 480 nm, 0.0001% Triton. Potency, µM (series often up to 57.1 µM), usual class: inhibitors. 330,000 tested, 0.52% active. AID 485341; further: nearly all actives have a fitted effect of over 20% in size
Target sequence (P00811 whole entry, looked up): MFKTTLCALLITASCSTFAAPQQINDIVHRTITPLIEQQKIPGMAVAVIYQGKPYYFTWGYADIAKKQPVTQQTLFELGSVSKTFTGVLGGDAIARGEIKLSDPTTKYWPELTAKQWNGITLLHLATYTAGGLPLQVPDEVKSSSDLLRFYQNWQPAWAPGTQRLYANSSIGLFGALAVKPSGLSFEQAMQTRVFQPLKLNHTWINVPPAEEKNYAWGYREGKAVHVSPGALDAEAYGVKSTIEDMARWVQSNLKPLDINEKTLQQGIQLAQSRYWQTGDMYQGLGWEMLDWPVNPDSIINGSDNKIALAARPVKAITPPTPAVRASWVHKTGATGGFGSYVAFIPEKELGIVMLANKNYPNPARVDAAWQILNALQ
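20 mM phosphate pH 7.0 + 0.01% (detergent screen) or 0.0001% Triton X-100; 5.3 nM AmpC reagent; cpd preinc 15 min RT; nitrocefin (800 uM stock) to start; A480 q20 s × 4 min; Activity was normalised to no-enzyme and no-compound control wells.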
Shiga toxin inh: inhibitors of Shiga toxin in Vero cells | Vero cells, Shiga toxin protein synthesis inhibition reporter | inhibition, % at 38.7 µM | 290,000 tested, 9.2% active | AID 2315; in the data active means inhibition mostly above about 28%, no sharp cut-off; inactive means mostly below about 43%
AmpC inh detg: AmpC beta-lactamase inhibition with detergent present; AmpC hydrolysis of nitrocefin, absorbance 480 nm, 0.01% Triton; Potency, µM (doses to about 114 µM), usual class: inhibitors; 370,000 tested, 0.041% active; AID 485294; further: nearly all actives have a fitted effect of over 25% in size
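AmpC (5.3 nM in the dispensed reagent) in 20 mM phosphate pH 7.0 with 0.01% (detergent screen) or 0.0001% Triton X-100 was preincubated with compounds for 15 min at room temperature. Nitrocefin was then added from an 800 uM solution, and hydrolysis was followed at 480 nm.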
A number is an active result; i = inactive; ? = inconclusive; nt = not tested or not shown. Only a selection was taken, and hits are over-represented in it overall. Unless noted, the call rests on the fitted dose curve; in most records, active means well fitted curve in the direction sought with a large enough effect; inconclusive means small, poorly fitted or top-dose-only effect, or another doubt; inactive means no such curve, though single readings can be large; an effect the other way counts as inactive or inconclusive.

SMILES | AMA1 RON2 block | SARS PLP yeast | Cycloheximide cs | AmpC no deterg | Shiga toxin inh | AmpC inh detg
CN1CCN(S(=O)(=O)c2ccc(NC(=O)c3cccs3)cc2)CC1 | i | nt | i | nt | i | i
O=C(NC(=S)Nc1ccc2c(c1)OCCO2)c1ccccc1F | i | i | 41 | i | 145 | i
C=CCc1cccc2cc(-c3nc4ccc(C)cc4[nH]3)c(=O)oc12 | nt | nt | 36 | nt | 91 | i
O=C(COc1ccc(Cl)cc1)N(Cc1ccccc1)c1ccccn1 | i | i | i | i | i | i
Cn1cnnc1SCc1ccc(C(=O)O)cc1 | i | i | i | i | i | i
COc1ccc(/C=C/C(=O)c2ccc([N+](=O)[O-])o2)cc1 | i | i | nt | i | nt | ?
Cc1ccc(-c2noc(CN(C)C(=O)c3ccoc3C)n2)cc1 | i | i | 19.4 | i | 88.5 | i
Cc1ccc(C2=Nc3ccccc3N=C(C(Cl)Cl)C2)cc1 | i | i | 41.4 | i | 123.3 | ?
CCOC(=O)C(=O)Nc1ccc(OCc2ccccc2)cc1 | i | i | i | i | i | i
Nc1nnc(/C=C/c2ccccc2Cl)s1 | i | i | 36 | i | 47 | i
O=C(c1ccc(COc2ccccc2Br)cc1)N1CCCCCC1 | i | i | 31 | i | 60 | i
CCC(=O)n1nc(-c2ccccc2)nc1SCC(=O)Nc1ccc(C)cc1 | i | i | i | i | i | ?
CN(C)c1ccc(-c2ccc3c(=O)c4ccccc4n(C)c3c2)cn1 | i | i | 58 | i | 87 | i
CC1(C)CC(=O)C(C=NCCN2CCNC2=O)=C(O)C1 | i | i | i | i | i | i
COc1cccc(/C=N/NC(=O)c2[nH]nc3c2CCc2ccccc2-3)c1 | i | i | i | i | i | i
Cc1c(NC(=O)COC(=O)c2c3c(nc4ccccc24)CCCC3)c(=O)n(-c2ccccc2)n1C | i | i | i | i | i | i
Nc1nonc1-c1noc(N2CCCCC2)n1 | i | i | 29.8 | i | 79.9 | i
Cc1onc(-c2ccccc2Cl)c1C(=O)N1CCN(c2ccccc2)CC1 | i | i | i | i | i | ?
COc1ccc(CCNC(=O)Cn2c(-c3cccs3)cc3cc(F)ccc32)cc1OC | nt | nt | nt | nt | nt | i
O=C(O)c1ccc(Nc2nc(-c3cccnc3)cs2)cc1 | i | i | i | i | i | i
COc1ccc(NC(=O)c2ccc3ncsc3c2)cc1 | i | i | 57.8 | i | 114.4 | i
CC(=O)Nc1cccc(-c2csc(C(C)(O)c3ccccc3)n2)c1 (configuration not stated) | i | nt | nt | nt | nt | nt
COc1cccc(N=c2oc3ccc(OC)cc3cc2-c2nc3ccccc3[nH]2)c1 | i | nt | 40 | nt | 94 | i
COc1cccc(CNC(=O)C2(C)CCCCN2C)c1 (configuration not stated) | i | nt | nt | nt | nt | nt
N#CC1=C(N)Oc2cc3ccccc3cc2C1c1cccnc1 (configuration not stated) | i | i | i | i | i | i
SMILES | AMA1 RON2 block | SARS PLP yeast | Cycloheximide cs | AmpC no deterg | Shiga toxin inh | AmpC inh detg
O=C(OCC(=O)N1CCCC1)c1cccc(Br)c1 | i | i | 20 | i | 54 | ?
C/C(=N\Nc1ccc(C(=O)O)cc1)c1ccc2c(c1)Nc1ccccc1S2 | i | i | 69 | i | 48 | i
c1ccc(Nc2ccccc2)cc1 | i | i | nt | i | nt | i
CCOC(=O)c1nn(-c2cc(C(=O)OC)cc(C(=O)OC)c2)cc1O | i | i | i | i | i | ?
Clc1cc(Cl)c2nc(N3CCCCC3)sc2c1 | i | i | 34 | i | 72 | i
CCCCNC(=O)C1(C)CCN1C(=O)c1cc2ccccc2s1 (configuration not stated) | i | nt | nt | nt | nt | nt
O=C(Nc1cc(C(=O)N2CCCC2)ccc1N1CCCC1)c1ccccc1F | i | i | i | i | i | i
COc1cccc(N2C(C(C)=O)=NN(c3ccccc3)C2c2ccc(N3CCOCC3)cc2)c1 (configuration not stated) | i | i | 64.2 | i | 69.2 | ?
O=C(NCc1cccnc1)C(=O)Nc1nc2ccccc2s1 | i | i | 39 | i | 93 | i
O=C(NC1CCCC1)c1ccc(Br)o1 | i | i | i | i | i | i
O=C(N/N=C/c1cccc(O)c1)NC1CCCCC1 | i | i | i | i | 89 | i
Cc1ccnc(NCc2cc(C)ccc2O)c1 | i | i | 19 | i | nt | i
Cc1cnn(-c2cc(N/N=C/c3cccc(F)c3)ncn2)c1 | i | i | i | i | i | ?
COc1cccc(NC(=O)Nc2ccc3c(c2)nnn3C)c1 | i | i | 32 | i | 59 | i
c1ccc(C2Nc3ccccc3-c3nc4ccccc4n32)cc1 (configuration not stated) | i | i | 31.1 | i | i | i
O=C(NCCc1cccs1)C1CC(c2c(Cl)cccc2Cl)=NO1 (configuration not stated) | i | i | 40 | i | i | ?
CC(=O)N1CCN(C(=O)c2ccc(Cl)c(NC(=O)c3cccs3)c2)CC1 | i | i | nt | i | nt | i
CCn1c(SCC(=O)c2cccs2)nnc1-c1cccs1 | i | i | 27 | i | i | ?
O=C1C2CCN(CC2)[C@@H]1Cc1ccc2ccccc2c1O | i | i | 33 | i | 40 | ?
O=C(COCc1cc(-c2cccs2)on1)Nc1cccc(O)c1 | nt | nt | nt | nt | nt | i
COc1cc(-c2cc(C(=O)Nc3ccc(O)cc3)c3ccccc3n2)cc(OC)c1OC | i | i | i | i | i | i
O=C(Nc1ccc(NC(=O)c2cccs2)cc1)c1ccco1 | i | i | 30.8 | i | i | i
O=C(O)c1sccc1OCc1ccccc1 | i | i | i | i | i | i
COc1ccc2[nH]c(-c3ccc(C)cc3)cc(=O)c2c1 | i | i | 32 | i | i | i
COC(=O)c1ccc(COc2ccc(/C=C(\C#N)c3nc4ccccc4[nH]3)cc2OC)o1 | i | i | 33 | i | 81 | i
[O-][n+]1onc2c1CCC(=N/O)/C2=N\Nc1ccccc1 | nt | i | 19 | i | i | i
O=C(Oc1ccc(Cl)c2cccnc12)c1cccc([N+](=O)[O-])c1 | i | i | i | i | i | ?
COc1ccc(NC(=O)c2cc(-c3ccc(OC)c(OC)c3)nc3ccccc23)c(OC)c1 | i | i | i | i | i | i
Cc1nnc(SCc2ccccc2F)n1NCc1cccs1 | i | i | 24 | i | i | ?
Cc1nnc(SCC(=O)c2cc(C)n(-c3ccc4c(c3)OCO4)c2C)s1 | i | i | 18 | i | 36 | ?
